Data: article PMC7862700, “An all-to-all approach to the identification of sequence-specific readers for epigenetic DNA modifications on cytosine”

Key:
Assay in all cases: DAPPL (digital affinity profiling via proximity ligation, sequencing); 10 mM Tris-HCl pH 7.5, 50 mM NaCl, 1 mM DTT, 4% glycerol, room temperature, 30 min; GST-TFs on glutathione beads, 16-mer random dsDNA library, 0.1% formaldehyde crosslink after washing; high values mean tight binding
FEV = target: T1, FEV (Homo sapiens, UniProt Q99581 1-238); settings: protein: recombinant; tags: N-terminal GST; dsDNA, one strand shown
T1 sequence: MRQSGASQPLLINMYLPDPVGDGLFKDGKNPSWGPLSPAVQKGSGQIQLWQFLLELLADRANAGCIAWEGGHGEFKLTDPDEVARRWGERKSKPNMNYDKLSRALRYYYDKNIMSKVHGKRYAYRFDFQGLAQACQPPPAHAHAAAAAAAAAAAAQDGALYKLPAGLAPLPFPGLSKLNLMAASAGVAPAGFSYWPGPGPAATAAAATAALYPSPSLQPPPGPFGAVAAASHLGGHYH
In short: (§1)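 Sequencing on an Illumina NextSeq500 followed washing, crosslinking with 0.1% formaldehyde, proximity ligation (BsaI/T4 ligase, 1 h, 37 °C) and PCR amplification of pools that had been incubated for 30 min at room temperature with 200 nmole of a random double-stranded 16-mer DNA library in Tris/NaCl/DTT/glycerol buffer. Each pool held DNA-barcoded human transcription factors, expressed in yeast as GST fusions and captured on glutathione beads, plus a tag-only sample. Binding signal is a hexamer's read frequency for a factor divided by its frequency in the tag-only sample.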

ETV5 = ETV5 (Homo sapiens, UniProt P41161 1-510); settings: protein: recombinant; tags: N-terminal GST; dsDNA, one strand shown
In short: as §1

HSF1 = HSF1 (Homo sapiens, UniProt Q00613 1-529); settings: protein: recombinant; tags: N-terminal GST; chain copies: 3; dsDNA, one strand shown
In short: as §1

SPIC = target: T2, SPIC (Homo sapiens, UniProt Q8N5J4 1-248); settings: protein: recombinant; tags: N-terminal GST; dsDNA, one strand shown
T2 sequence: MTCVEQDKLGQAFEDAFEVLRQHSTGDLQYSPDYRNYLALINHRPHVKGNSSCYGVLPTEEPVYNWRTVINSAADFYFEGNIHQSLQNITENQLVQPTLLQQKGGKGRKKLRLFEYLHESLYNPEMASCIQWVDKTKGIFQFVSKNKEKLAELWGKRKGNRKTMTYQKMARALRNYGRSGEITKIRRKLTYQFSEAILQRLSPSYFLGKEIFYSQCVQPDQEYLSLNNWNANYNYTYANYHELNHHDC
In short: as §1

ELF4 = ELF4 (Homo sapiens, UniProt Q99607 1-663); settings: protein: recombinant; tags: N-terminal GST; dsDNA, one strand shown
In short: as §1

ELK4 = target: T3, ELK4 (Homo sapiens, UniProt P28324-2 1-405); settings: protein: recombinant; tags: N-terminal GST; dsDNA, one strand shown
T3 sequence: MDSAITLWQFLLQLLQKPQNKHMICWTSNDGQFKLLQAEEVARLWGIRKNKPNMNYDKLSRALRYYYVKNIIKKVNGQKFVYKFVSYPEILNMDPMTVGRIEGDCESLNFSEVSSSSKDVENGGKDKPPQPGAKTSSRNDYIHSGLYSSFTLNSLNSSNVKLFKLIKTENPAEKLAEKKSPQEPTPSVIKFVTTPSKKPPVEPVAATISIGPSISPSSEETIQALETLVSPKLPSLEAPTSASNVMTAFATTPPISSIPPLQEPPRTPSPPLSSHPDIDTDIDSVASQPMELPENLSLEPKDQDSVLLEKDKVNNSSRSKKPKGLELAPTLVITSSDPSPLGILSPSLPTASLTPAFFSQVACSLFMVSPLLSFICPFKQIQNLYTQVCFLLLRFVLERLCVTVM
In short: as §1

ETV2 = target: T4, ETV2 (Homo sapiens, UniProt O00321 1-342); settings: protein: recombinant; tags: N-terminal GST; dsDNA, one strand shown
T4 sequence: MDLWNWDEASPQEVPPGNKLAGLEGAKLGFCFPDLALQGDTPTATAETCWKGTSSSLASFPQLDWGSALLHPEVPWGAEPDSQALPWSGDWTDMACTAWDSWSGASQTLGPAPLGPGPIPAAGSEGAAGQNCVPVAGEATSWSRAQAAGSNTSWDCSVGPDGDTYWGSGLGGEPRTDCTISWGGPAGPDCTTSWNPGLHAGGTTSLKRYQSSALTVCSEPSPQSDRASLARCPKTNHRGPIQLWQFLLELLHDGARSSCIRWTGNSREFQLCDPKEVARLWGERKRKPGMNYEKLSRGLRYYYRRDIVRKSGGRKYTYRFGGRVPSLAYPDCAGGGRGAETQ
In short: as §1

ELF3 = target: T5, ELF3 (Homo sapiens, UniProt P78545 1-371); settings: protein: recombinant; tags: N-terminal GST; dsDNA, one strand shown
T5 sequence: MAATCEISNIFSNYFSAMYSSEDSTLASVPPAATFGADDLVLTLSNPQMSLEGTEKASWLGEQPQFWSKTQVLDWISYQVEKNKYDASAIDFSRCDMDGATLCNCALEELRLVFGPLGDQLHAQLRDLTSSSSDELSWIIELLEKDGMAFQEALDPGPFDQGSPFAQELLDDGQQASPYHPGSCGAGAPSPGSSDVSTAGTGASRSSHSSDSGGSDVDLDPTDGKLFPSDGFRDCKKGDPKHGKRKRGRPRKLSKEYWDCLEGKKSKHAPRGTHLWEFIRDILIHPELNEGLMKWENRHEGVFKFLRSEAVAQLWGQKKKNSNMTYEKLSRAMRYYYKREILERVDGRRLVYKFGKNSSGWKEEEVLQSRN
In short: as §1

CRX = CRX (Homo sapiens, UniProt O43186 1-299); settings: protein: recombinant; tags: N-terminal GST; dsDNA, one strand shown
In short: as §1

ETV1 = ETV1 (Homo sapiens, UniProt P50549 1-477); settings: protein: recombinant; tags: N-terminal GST; dsDNA, one strand shown
In short: as §1

ERF = target: T6, ERF (Homo sapiens, UniProt P50548 1-548); settings: protein: recombinant; tags: N-terminal GST; dsDNA, one strand shown
T6 sequence: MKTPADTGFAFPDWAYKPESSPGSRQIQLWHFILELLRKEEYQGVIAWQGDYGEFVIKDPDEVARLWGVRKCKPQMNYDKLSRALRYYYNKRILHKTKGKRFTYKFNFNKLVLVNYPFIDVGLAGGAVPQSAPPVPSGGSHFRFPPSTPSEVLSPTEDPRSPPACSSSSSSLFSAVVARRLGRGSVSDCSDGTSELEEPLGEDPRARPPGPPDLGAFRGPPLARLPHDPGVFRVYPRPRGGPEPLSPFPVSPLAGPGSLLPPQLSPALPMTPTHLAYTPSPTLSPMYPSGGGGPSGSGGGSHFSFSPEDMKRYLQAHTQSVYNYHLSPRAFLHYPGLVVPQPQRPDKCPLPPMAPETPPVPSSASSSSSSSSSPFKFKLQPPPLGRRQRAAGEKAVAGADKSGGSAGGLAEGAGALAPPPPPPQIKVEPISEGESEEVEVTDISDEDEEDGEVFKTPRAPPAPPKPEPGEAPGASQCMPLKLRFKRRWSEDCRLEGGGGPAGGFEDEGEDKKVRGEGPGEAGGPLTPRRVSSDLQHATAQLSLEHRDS
In short: as §1

ETV3L = target: T7, ETV3L (Homo sapiens, UniProt Q6ZN32 1-361); settings: protein: recombinant; tags: N-terminal GST; dsDNA, one strand shown
T7 sequence: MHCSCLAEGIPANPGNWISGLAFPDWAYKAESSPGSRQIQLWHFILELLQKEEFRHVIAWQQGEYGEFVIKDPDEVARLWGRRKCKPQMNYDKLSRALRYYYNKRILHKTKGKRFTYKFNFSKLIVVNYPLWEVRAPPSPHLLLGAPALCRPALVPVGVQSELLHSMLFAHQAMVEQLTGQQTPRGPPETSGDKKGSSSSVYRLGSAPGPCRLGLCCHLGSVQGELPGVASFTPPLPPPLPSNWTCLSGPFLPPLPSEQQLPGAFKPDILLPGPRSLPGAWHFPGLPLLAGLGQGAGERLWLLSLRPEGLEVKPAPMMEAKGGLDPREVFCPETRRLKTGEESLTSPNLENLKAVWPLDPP
In short: as §1

ETS2 = target: T8, ETS2 (Homo sapiens, UniProt P15036 1-469); settings: protein: recombinant; tags: N-terminal GST; dsDNA, one strand shown
T8 sequence: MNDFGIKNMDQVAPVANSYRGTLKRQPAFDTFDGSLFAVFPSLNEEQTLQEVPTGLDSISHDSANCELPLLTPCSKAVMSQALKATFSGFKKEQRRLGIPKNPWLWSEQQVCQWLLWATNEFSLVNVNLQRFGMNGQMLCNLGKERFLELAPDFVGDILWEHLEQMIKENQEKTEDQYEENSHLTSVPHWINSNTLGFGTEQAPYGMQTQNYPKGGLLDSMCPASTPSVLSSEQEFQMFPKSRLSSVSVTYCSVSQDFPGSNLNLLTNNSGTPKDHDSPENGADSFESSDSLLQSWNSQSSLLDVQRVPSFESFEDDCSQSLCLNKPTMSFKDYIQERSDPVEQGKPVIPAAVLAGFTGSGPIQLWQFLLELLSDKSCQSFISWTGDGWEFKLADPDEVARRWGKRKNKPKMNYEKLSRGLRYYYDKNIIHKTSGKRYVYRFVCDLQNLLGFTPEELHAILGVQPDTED
In short: as §1

SPDEF = target: T9, SPDEF (Homo sapiens, UniProt O95238 1-335); settings: protein: recombinant; tags: N-terminal GST; dsDNA, one strand shown
T9 sequence: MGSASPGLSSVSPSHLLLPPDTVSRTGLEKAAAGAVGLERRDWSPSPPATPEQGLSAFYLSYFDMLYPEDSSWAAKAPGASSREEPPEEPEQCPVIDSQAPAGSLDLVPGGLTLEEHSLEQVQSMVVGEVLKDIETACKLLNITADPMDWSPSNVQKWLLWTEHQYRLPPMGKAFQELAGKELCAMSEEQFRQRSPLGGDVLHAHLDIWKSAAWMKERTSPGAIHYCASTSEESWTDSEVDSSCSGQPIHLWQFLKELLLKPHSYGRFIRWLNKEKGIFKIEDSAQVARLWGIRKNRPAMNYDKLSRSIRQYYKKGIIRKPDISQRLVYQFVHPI
In short: as §1

ETV7 = target: T10, ETV7 (Homo sapiens, UniProt Q9Y603 1-341); settings: protein: recombinant; tags: N-terminal GST; dsDNA, one strand shown
T10 sequence: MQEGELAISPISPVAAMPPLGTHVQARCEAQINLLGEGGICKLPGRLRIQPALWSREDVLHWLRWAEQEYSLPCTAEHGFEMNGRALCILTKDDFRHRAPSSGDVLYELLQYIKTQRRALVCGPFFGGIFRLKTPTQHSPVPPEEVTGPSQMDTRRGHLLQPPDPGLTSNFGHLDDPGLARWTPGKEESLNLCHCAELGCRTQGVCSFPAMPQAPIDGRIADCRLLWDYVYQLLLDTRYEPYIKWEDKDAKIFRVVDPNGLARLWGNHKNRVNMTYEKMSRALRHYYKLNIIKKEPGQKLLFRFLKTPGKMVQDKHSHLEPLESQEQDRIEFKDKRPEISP
In short: as §1

ELF5 = target: T11, ELF5 (Homo sapiens, UniProt Q9UKW6-2 1-255); settings: protein: recombinant; tags: N-terminal GST; dsDNA, one strand shown
T11 sequence: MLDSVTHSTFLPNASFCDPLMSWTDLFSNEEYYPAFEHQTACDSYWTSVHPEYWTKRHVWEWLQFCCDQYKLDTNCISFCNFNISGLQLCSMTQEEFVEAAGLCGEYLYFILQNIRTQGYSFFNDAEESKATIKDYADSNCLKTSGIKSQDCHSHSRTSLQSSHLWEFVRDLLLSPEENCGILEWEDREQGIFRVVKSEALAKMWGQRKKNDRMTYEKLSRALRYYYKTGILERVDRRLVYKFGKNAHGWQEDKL
In short: as §1

ETV3 = target: T12, ETV3 (Homo sapiens, UniProt P41162-2 1-143); settings: protein: recombinant; tags: N-terminal GST; dsDNA, one strand shown
T12 sequence: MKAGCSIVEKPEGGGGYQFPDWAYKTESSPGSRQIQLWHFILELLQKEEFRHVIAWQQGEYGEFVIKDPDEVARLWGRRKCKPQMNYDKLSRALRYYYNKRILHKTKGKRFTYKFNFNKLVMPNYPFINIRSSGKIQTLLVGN
In short: as §1

ETV6 = ETV6 (Homo sapiens, UniProt P41212 1-452); settings: protein: recombinant; tags: N-terminal GST; dsDNA, one strand shown
In short: as §1

Sequence of ETV1 (P50549 whole entry): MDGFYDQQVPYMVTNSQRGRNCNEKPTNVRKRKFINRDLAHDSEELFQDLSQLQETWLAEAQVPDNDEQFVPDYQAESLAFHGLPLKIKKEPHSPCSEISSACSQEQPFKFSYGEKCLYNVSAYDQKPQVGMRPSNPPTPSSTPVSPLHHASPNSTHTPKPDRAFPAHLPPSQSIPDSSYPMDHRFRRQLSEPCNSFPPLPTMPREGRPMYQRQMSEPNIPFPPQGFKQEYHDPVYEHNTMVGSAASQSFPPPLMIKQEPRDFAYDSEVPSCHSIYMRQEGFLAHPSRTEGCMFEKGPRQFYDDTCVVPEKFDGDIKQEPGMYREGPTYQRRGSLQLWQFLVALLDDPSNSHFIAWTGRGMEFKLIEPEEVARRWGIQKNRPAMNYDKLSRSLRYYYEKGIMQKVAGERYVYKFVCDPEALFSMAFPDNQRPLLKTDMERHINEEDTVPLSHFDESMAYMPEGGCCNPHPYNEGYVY
Sequence of CRX (O43186 whole entry): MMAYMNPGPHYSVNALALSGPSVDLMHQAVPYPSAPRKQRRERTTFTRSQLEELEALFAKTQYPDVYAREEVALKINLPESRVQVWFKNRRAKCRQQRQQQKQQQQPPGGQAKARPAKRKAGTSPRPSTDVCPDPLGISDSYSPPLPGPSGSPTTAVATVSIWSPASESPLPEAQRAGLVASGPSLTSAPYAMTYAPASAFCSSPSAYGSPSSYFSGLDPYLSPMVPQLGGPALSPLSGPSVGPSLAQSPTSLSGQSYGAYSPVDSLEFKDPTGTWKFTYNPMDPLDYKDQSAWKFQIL
Sequence of ELF4 (Q99607 whole entry): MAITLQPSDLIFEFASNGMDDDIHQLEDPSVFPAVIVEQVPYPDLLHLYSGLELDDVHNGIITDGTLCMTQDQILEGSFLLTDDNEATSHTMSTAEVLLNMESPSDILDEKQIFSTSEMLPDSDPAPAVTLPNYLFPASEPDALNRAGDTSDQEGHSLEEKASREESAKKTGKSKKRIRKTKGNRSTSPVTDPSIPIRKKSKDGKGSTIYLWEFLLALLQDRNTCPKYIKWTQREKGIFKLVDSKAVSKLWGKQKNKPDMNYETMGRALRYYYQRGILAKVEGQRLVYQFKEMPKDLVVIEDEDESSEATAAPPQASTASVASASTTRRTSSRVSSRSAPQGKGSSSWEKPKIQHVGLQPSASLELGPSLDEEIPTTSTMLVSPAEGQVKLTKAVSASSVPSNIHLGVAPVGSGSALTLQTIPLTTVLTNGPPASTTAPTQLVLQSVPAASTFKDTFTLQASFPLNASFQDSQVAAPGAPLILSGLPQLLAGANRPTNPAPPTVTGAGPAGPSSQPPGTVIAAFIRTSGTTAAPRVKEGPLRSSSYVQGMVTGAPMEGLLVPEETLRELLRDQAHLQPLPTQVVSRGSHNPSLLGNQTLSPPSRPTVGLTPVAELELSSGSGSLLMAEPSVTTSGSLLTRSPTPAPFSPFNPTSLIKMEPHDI
Sequence of ETV6 (P41212 whole entry): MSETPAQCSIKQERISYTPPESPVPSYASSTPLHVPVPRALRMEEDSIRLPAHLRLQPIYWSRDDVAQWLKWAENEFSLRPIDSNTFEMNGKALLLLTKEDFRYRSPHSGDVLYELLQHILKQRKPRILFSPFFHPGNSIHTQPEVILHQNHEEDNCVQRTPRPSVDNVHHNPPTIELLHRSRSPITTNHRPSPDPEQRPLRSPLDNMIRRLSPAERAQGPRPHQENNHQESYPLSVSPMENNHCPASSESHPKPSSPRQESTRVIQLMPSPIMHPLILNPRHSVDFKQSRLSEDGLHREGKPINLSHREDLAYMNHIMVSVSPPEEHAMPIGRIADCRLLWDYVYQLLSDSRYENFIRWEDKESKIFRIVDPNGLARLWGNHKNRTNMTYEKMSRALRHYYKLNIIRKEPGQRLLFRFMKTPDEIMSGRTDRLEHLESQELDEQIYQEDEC
Sequence of ETV5 (P41161 whole entry): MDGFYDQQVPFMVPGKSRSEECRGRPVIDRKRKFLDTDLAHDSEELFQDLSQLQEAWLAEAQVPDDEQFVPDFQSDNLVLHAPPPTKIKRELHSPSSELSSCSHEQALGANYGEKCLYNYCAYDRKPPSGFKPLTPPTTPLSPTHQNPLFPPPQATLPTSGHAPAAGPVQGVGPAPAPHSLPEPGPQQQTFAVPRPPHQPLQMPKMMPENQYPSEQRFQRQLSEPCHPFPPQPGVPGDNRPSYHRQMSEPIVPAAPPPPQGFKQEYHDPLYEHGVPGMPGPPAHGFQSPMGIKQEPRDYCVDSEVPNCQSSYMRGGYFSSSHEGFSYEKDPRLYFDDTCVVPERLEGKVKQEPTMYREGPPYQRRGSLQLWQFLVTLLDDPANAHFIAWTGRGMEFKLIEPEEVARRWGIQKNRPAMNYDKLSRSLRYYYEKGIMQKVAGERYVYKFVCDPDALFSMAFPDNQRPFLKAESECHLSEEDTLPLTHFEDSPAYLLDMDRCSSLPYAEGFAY
Sequence of HSF1 (Q00613 whole entry): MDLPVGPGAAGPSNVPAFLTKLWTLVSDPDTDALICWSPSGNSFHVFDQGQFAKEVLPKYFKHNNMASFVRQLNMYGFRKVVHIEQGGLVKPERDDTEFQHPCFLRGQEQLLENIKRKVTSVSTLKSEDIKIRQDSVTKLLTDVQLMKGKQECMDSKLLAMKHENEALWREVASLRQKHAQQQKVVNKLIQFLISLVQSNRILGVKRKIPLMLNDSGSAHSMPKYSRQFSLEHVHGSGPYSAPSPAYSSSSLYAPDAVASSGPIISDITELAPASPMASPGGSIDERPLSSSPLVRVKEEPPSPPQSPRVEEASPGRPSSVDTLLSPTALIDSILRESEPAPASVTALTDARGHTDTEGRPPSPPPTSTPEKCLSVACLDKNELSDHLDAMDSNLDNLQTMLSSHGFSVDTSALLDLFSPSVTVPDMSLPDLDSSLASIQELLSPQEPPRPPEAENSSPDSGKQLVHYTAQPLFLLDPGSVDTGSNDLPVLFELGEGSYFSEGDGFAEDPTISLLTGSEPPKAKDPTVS

TTCGGT
binding signal (FEV): 1.16 fold enrichment (6-mer frequency, TF over GST control) | binding signal (ETV5): 1.23 fold enrichment (6-mer frequency, TF over GST control) | binding signal (HSF1): 1.22 fold enrichment (6-mer frequency, TF over GST control) | binding signal (SPIC): 1.34 fold enrichment (6-mer frequency, TF over GST control) | binding signal (ELF4): 1.17 fold enrichment (6-mer frequency, TF over GST control) | binding signal (ELK4): 1.21 fold enrichment (6-mer frequency, TF over GST control) | binding signal (ETV2): 1.13 fold enrichment (6-mer frequency, TF over GST control) | binding signal (ELF3): 1.04 fold enrichment (6-mer frequency, TF over GST control) | binding signal (CRX): 1 fold enrichment (6-mer frequency, TF over GST control) | binding signal (ETV1): 1.23 fold enrichment (6-mer frequency, TF over GST control) | binding signal (ERF): 1.18 fold enrichment (6-mer frequency, TF over GST control) | binding signal (ETV3L): 1.11 fold enrichment (6-mer frequency, TF over GST control) | binding signal (ETS2): 1.16 fold enrichment (6-mer frequency, TF over GST control) | binding signal (SPDEF): 1.13 fold enrichment (6-mer frequency, TF over GST control) | binding signal (ETV7): 1.15 fold enrichment (6-mer frequency, TF over GST control) | binding signal (ELF5): 1.06 fold enrichment (6-mer frequency, TF over GST control) | binding signal (ETV3): 1.07 fold enrichment (6-mer frequency, TF over GST control) | binding signal (ETV6): 1.22 fold enrichment (6-mer frequency, TF over GST control)
